In the library only some 15% were active in any assay of this set; here they are far more common.
Pf growth 96h – Primary qHTS for delayed death inhibitors of the malarial parasite plastid, 96 hour incubation; P. falciparum luciferase reporter growth, 96 h; Potency, µM (doses to about 28.7 µM), without a hit: at the top dose activity change, negative = inhibition, most hits filed as inhibitors; 320,000 compounds, 6.9% hits; also: potency is read from the fitted curve at half-maximal effect; % is scaled to controls: 0 for no effect and ±100 for the full control effect
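Erythrocytes infected with luciferase-expressing P. falciparum were dispensed at 2% hematocrit and 0.05% parasitemia (final), then incubated with compounds 96 hours at 37 C in 5% CO2. Luminescence after detection reagent addition reported growth.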
HCMV antiviral – qHTS Assay for inhibitors of the human cytomegalovirus (HCMV); activity change, negative = inhibition, % at 57.5 µM; AID 1259415, 2018; HFF cells, HCMV-luciferase reporter, 72 h; active compounds read low; 410,000 compounds, 4.5% hits; in the data active = activity change below about -60%; inconclusive = no clear call, values can overlap the other calls; inactive = above about -39%; also: % is scaled to controls: 0 for no effect and ±100 for the full control effect
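Inhibition of viral replication was scored as loss of reporter luminescence in HFFs infected with HCMV-luciferase (MOI 1 PFU/cell) for 72 h; compounds tested at 2 doses, normalized to buffer and Salinomycin controls.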
Pf growth 48h – Primary qHTS for delayed death inhibitors of the malarial parasite plastid, 48 hour incubation | P. falciparum luciferase growth in erythrocytes, 48 h | Potency, µM (titrated, usually from 28.7 µM), for inactives: at the highest dose activity change, negative = inhibition, hits mostly inhibitors | 310,000 compounds, 5.9% hits | AID 504832, 2011; also: potency is read from the fitted curve at half-maximal effect; % is scaled to controls: 0 for no effect and ±100 for the full control effect
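Firefly luciferase activity from engineered P. falciparum reports growth; inhibitors lower the luminescent signal. Cultures contained 2% hematocrit erythrocytes at 0.1% final parasitemia.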
Sm TGR inh – qHTS Assay for the Inhibitors of Schistosoma Mansoni Peroxiredoxins | Schistosoma mansoni thioredoxin glutathione reductase (TGR), Q962Y6 | purified TGR, DTNB reduction, TNB absorbance 405 nm | Potency, µM (highest dose often 114 µM), inactives show at the highest dose activity change, negative = inhibition, most hits filed as inhibitors | 360,000 compounds, 3% hits | AID 485364, 2010; also: potency is read from the fitted curve at half-maximal effect; % is scaled to controls: 0 for no effect and ±100 for the full control effect; nearly all actives have a fitted effect of over 60% in size
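Kinetic colorimetric format: TGR-catalysed, NADPH-driven DTNB reduction monitored via TNB absorbance. Enzyme dispensed at 20 nM; compound exposure 15 min at room temperature before reaction start.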
HCV inhibitor – qHTS Assay for Inhibitors of Hepatitis C Virus (HCV). Potency, µM (doses to about 41.8 µM), without a hit: at the highest dose activity change, negative = inhibition, usual class: inhibitors. 340,000 compounds, 3.4% hits. AID 651820, 2012. Huh7.5.1 HCVcc-Cre infection, luciferase reporter, 44 h; also: potency is read from the fitted curve at half-maximal effect; % is scaled to controls: 0 for no effect and ±100 for the full control effect
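Cells (1,000/well) were plated 4 h before compound, then infected with HCVcc-Cre virus (~0.5 moi). After 44 h further culture, infection was read as luciferase luminescence following a 15 min substrate incubation at room temperature.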
SARS PLP yeast – qHTS of Yeast-based Assay for SARS-CoV PLP; AID 485353, 2010; Potency, µM (titrated, usually from 32.9 µM), for inactives: at the top dose activity, positive = growth rescue, actives largely listed as activators; 330,000 compounds, 0.19% hits; S. cerevisiae expressing SARS-CoV PLpro, growth rescue; calls by dose curve; also: potency is read from the fitted curve at half-maximal effect; 0% is about no effect; nearly all actives have a fitted effect of over 55% in size
Starred values were filed as active, the others as inactive; ? = inconclusive; . = no result given. Unless noted, calls follow the shape of the dose curve; as a rule, active = well fitted curve in the direction sought with a large enough effect; inconclusive = small, poorly fitted or top-dose-only effect, or another doubt; inactive = no such curve, though single readings can be large; an effect the other way counts as inactive or inconclusive.

SMILES	Pf growth 96h	HCMV antiviral	Pf growth 48h	Sm TGR inh	HCV inhibitor	SARS PLP yeast
CC1CCC(NC(=O)c2cc3c(s2)CS(=O)(=O)C3)CC1 (stereo unspecified)	12µM*	40	-9%	-21%	12%	1%
COc1ccc(-c2noc(CCC(=O)O)n2)cc1	?	-28	0%	0%	11%	?
COc1ccc(/C=N/O)cc1COc1ccc(NC(C)=O)cc1	7.4µM*	-3	7%	-4%	?	10%
Cc1ccnc(NC(c2cccc(O)c2)c2ccc3ccc(C)nc3c2O)c1 (stereo unspecified)	.	9	.	1.6µM*	.	.
O=C(CN1CCN(c2ccccn2)CC1)N1c2ccccc2Sc2ccc(C(F)(F)F)cc21	.	-3	4.7µM*	-1%	?	-11%
CCOc1cc(/C=N\NC(=O)c2c(C)nc3ccccn23)ccc1O	247%	23	-15%	1%	8%	-2%
CC(=O)N(Cc1cccnc1)c1nc2ccc(F)cc2s1	.	-77*	.	6%	.	.
O=S(=O)(c1ccc2ccccc2c1)N(CC(O)COCc1ccco1)c1ccccc1 (stereo unspecified)	-17%	-18	-19%	0%	-19%	.
Cc1ccc(S(=O)(=O)Nc2cccc(S(=O)(=O)Nc3ccccc3C(=O)O)c2)c(C)c1	.	-15	.	.	0%	-7%
O=C(Nc1cc(S(=O)(=O)N2CCOCC2)ccc1N1CCCCC1)c1ccccc1	4.7µM*	?	?	-6%	?	3%
CN(CC(=O)Nc1cccc(F)c1)CC(=O)Nc1cc(S(=O)(=O)N2CCOCC2)ccc1Cl	-2%	0	?	-14%	11µM*	-14%
COC(=O)N1CCc2c(sc(NC(=O)C3COc4ccccc4O3)c2C(N)=O)C1 (stereo unspecified)	?	?	15µM*	1%	-24%	2%
CCCN(CC(=O)Nc1ccccc1C)C(=O)/C=C/c1ccc(S(=O)(=O)N2CCCCCC2)cc1	?	-32	13µM*	-2%	?	-1%
O=C(Nc1ccc(-c2nnc3n2CCCCC3)cc1)c1ccco1	-10%	-6	-4%	-9%	11%	0%
COc1ccc(NC(=O)C2Cc3ccccc3CN2C(=O)c2ccccc2)cn1 (stereo unspecified)	?	-1	.	-4%	3%	-8%
CN1CCC(OC(=O)c2ccc(Cl)cc2Cl)CC1	7.4µM*	10	9%	-20%	?	-1%
CCC(=O)N1CCN(c2ccccc2NC(=O)c2cccc(C)c2)CC1	19%	-25	?	-1%	?	-3%
CC(Oc1ccc(Cl)cc1)C(=O)Nc1cccc(S(=O)(=O)N2CCOCC2)c1 (stereo unspecified)	10µM*	-6	?	0%	?	-2%
CCCCN(C)CC(O)Cn1cc(/C=C/C(=O)c2ccc(C)cc2)c2ccccc21 (stereo unspecified)	-8%	-98*	9.3µM*	3%	13µM*	-2%
C/C(=C\C(=O)OCC(=O)NCc1ccccc1)C(=O)OCC(=O)NCc1ccccc1	33%	-3	-6%	-9%	9%	10%
CS(=O)(=O)N(CC(O)Cn1c2ccccc2c2ccccc21)c1ccccc1 (stereo unspecified)	?	9	?	-28%	1%	3%
Cc1cc(NC(=O)Nc2cccc(Cl)c2)no1	.	3	.	.	.	.
CC1=C(/C=C/C(C)=C/C=C/C(C)=C/C(=O)Nc2ccc(O)cc2)C(C)(C)CCC1	?	-77*	12µM*	-5%	6.3µM*	-15%
Cc1ccc(C)c(NC(=O)C2CCCN(S(=O)(=O)c3c(C)noc3/C=C/N(C)C)C2)c1 (stereo unspecified)	2%	8	?	-13%	-27%	0%

Bioassay records: PubChem, National Center for Advancing Translational Sciences (NCATS)
